The structures appear in SMILES notation.

In the assay the target is AMP-activated protein kinase, AMPK (Homo sapiens) (UniProt P54646+O43741+P54619+Q9UGJ0+Q9Y478+Q13131+Q9UGI9). Briefly: AMP-dependent Kinase enzyme assay. An in vitro enzyme assay that detects ADP turnover that is directly proportional to AMPK activity. This uses naive AMPK that is activated during the assay with MK-8722. Type of assay: functional. On the set-up: scale not given: direction of the effect not stated beside the values. The following applies: 30 µM.
Consider `Cn1cc(CC(=O)N2CCCC(c3cc(C(F)(F)F)[nH]n3)C2)cn1` (stereo not given), for which the Percent Effect was -6.59%.

With `Cc1oc(-c2ccco2)nc1CN1CCc2cnc(C(C)C)nc2C1`, the Percent Effect was -25.9%. For `COc1ccc(C)cc1CN(CC(N)=O)C(C)C` the value was 0.855%. Regarding `O=C(O)CN(Cc1ccsc1)CC1CCCO1` (stereo not given), the Percent Effect came to 10.1%. The result for `CN(Cc1ccsc1)C(=O)c1nc(N2CCCCC2)ncc1Cl` reads 0.035%; that for `Cc1ncsc1CCC(=O)N(C)Cc1nc2ccccc2n1C`, 0.381%. Regarding `COC(=O)N1CCCCC1C(=O)N1CCN(c2ncccc2C)CC1` (stereo not given), the Percent Effect is -4.85%.

Take `O=C(CCCN1CCCCC1)NC(C(=O)O)c1ccc(Cl)cc1` (stereo not given): the Percent Effect was 6.04%. For `CCOCCN1CCN(c2ccc(C#N)cn2)CC1CC` (stereo not given), the Percent Effect is 6.68%. The result for `COC(=O)CC1CSCCN1C(=O)CCc1c(C)nn(C)c1C` (stereo not given) reads 5.71%. For the compound `COC(=O)C1CCN(C(=O)Cn2ccc(-c3ccccc3)n2)CC1`, the Percent Effect was -5.77%. With `c1ccc(C2CN(C3CC3)CC3(CCN(Cc4cscn4)CC3)C2)cc1` (stereo not given), the Percent Effect turned out to be 4.81%. The result for `Cc1cc(C2CCCN(CCC(=O)N3CCc4ccccc43)C2)n[nH]1` (stereo not given) reads -4.69%; that for `Cn1cc(S(=O)(=O)Nc2ccc3[nH]c(C4CCC4)nc3c2)cn1`, -6.7%; that for `O=C(NCC1CCS(=O)(=O)C1)N(Cc1ccccn1)C1CC1` (stereo not given), -6.01%.

Take `CN1CC(C(=O)NCCc2ccc(Br)cc2F)CC1=O` (stereo not given): the Percent Effect was 7.63%. As for `CC(C)(C)OC(=O)N(CCNS(=O)(=O)N1CCOCC1)C1CC1`, the Percent Effect was 8.24%.

Regarding `CC(CN1CCOCC1)n1cncc1-c1cnn(Cc2ccccc2)c1` (stereo not given), the Percent Effect was 2.92%. In the case of `Cc1cc(F)ccc1N1CCCC(NC(=O)CCc2ccncc2)C1` (stereo not given), the Percent Effect came out at 14.9%.

Regarding `CN(C)C(=O)CN1CCCC(c2nccnc2-c2cccc(Cl)c2)C1` (stereo not given), the Percent Effect amounted to 19.9%. On to `COc1ccccc1OC1CCN(C(=O)c2cnc(C)s2)CC1`, for which the Percent Effect stood at 3.19%. For `CCn1cnnc1CCNC(=O)c1ccc(Br)cc1F` the value was -0.992%; for `COCc1c(Br)cccc1NC(=O)N(C)CCO`, -5.13%; for `O=C(NCC(O)c1cccc(F)c1)C1CCN(C2CCCCC2)CC1` (stereo not given), -10%.

`CCC(O)Cn1nc(-c2ccc(C(=O)O)cc2)cc1-c1ccc(F)cc1` (stereo not given): the Percent Effect came to 12%. The result for `CC(C)(C)CC(NC(=O)N1CCS(=O)(=O)CC1)C(F)(F)F` (stereo not given) reads -0.804%. As for `O=C1OC2(CCN(CC3CCCO3)CC2)CN1CCc1ccccc1` (stereo not given), the Percent Effect was -11.7%. As to `CSCC(=O)N(C)Cc1noc(-c2ccccc2)n1`, the Percent Effect was found to be 6.32%. `COC(CNC(=O)c1ccc[nH]1)c1cccc(Cl)c1` (stereo not given): the Percent Effect is 1.53%.

Regarding `Cc1ncc(C(=O)N2CCCC2c2c(C)nn(C)c2C)s1` (stereo not given), the Percent Effect came out at 1.37%. As to `O=C(NCc1cccnc1N1CCCCC1)c1ccc2cc[nH]c2c1`, the Percent Effect worked out at 1.26%. The result for `COc1cc(NCCCSc2nnc(C)s2)ncn1` reads 13.7%; that for `COCCN1CCN(Cc2cnc(C3(C)CCCCO3)nc2)CC1` (stereo not given), 11.3%.

For `CC(C)(C)c1cn2c(n1)C(CNCc1cnn3ccccc13)CCC2` (stereo not given), the Percent Effect was -1.22%.

Consider `O=C(CCn1cccn1)NCCOc1ccc2c(c1)OCO2`, for which the Percent Effect is -5.16%. For `CCN1CCC(CC(=O)NCc2nc(C)cc(C)n2)CC1` the value was 9.34%; for `Cc1ncoc1C(=O)N1CCOC(Cc2ccccc2)C1` (stereo not given), 8.13%; for `CC(NC(=O)N1CCC1)c1ccc(S(N)(=O)=O)cc1` (stereo not given), 7.72%. With `COc1cc(Cl)ccc1CNC(=O)N(C)C(C)CS(C)(=O)=O` (stereo not given), the Percent Effect is -1.65%.

As for `Fc1ccc(C2(c3noc(CCN4CCCCO4)n3)CCOC2)cc1` (stereo not given), the Percent Effect stood at 5.16%.

The values are drawn from ChEMBL document CHEMBL3988442, “University of Dundee, Small-Polar-MMV Screening Library” (2021).
